Screening results (PubChem BioAssay)
A selection: hits, their analogues and other compounds. The true share with any hit is near 12%.
Shiga inhibitor = Shiga toxin inhibition; hit rate 9.2% among 290,000; AID 2315; Vero cells, Shiga toxin protein synthesis inhibition reporter; inhibition, % at 38.7 µM; in the data active = inhibition mostly above about 28%, no sharp cut-off; inactive = mostly below about 43%; note: 0% is about no effect
NS1 inh = influenza NS1 inhibition; hit rate 0.4% among 270,000; Potency, µM (highest dose often 46.1 µM), without a hit: top-dose activity, positive = more growth; note: potency is the fitted concentration of half-maximal effect; actives are rising curves; nearly all actives have a fitted effect of over 50% in size
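S. cerevisiae expressing influenza A NS1, grown in glucose, washed, then diluted 1:100 into pH 6.0 -URA galactose medium with 23 nl compound. Growth recovery read as OD600; NS1-free strain serves as control.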
CHX counter = affects cycloheximide protein synthesis inhibition readout, counter-screen; hit rate 12% among 300,000; AID 2314; max response, %; cell reporter, cycloheximide protein synthesis inhibition counterscreen; in the data active = max response mostly above about 13%, no sharp cut-off; inactive = mostly below about 14%; note: read at 38.3 µM for the half of the compounds with a filed dose; 0% is about no effect
SARS PLpro yeast = inhibitors of SARS-CoV papain-like protease in yeast; S. cerevisiae expressing SARS-CoV PLpro, growth rescue; AID 485353; Potency, µM (series often up to 32.9 µM), for the others: top-dose activity, positive = growth rescue, actives largely listed as activators; hit rate 0.19% among 330,000; note: potency is the fitted concentration of half-maximal effect; 0% is about no effect; nearly all actives have a fitted effect of over 55% in size
* hit, by the source's call; ? = inconclusive; / = no result shown; + = active, no number. Unless noted, calls come from the whole dose curve.

SMILES	Shiga inhibitor	NS1 inh	CHX counter	SARS PLpro yeast
O=C(N/N=C/c1ccc([N+](=O)[O-])o1)c1cc(-c2ccc(-c3ccccc3)cc2)nc2ccccc12	101*	?	32*	-5%
Oc1ccccc1N1CCN(C(=S)NCCc2ccccc2)CC1	31*	5%	27*	-16%
CC(C)OC(=O)c1ccc(COC(=O)c2cnccn2)cc1	49	-4%	6	0%
COc1ccccc1N1CCN(/N=C\c2sccc2C)CC1	99*	/	38	0%
CCc1c(C)nc(N)n2c(SCC(=O)N3CCCC(C)C3)nnc12 (centres undefined)	-8	-3%	-6	0%
O=C(NC(=S)Nc1ccc(Br)cn1)c1cncc(Br)c1	25	-7%	12	-2%
CCn1c(SCc2ccccc2)nc2cc(S(N)(=O)=O)ccc21	-10	-11%	-3	1%
CCC(=O)NCCc1nc2cc(NC(=O)c3ccc(Cl)cc3)ccc2n1C	64*	0%	52*	-1%
Cc1cccc(Cc2nnc(CCC(=O)N(C)Cc3ccncc3C)o2)c1	39	2%	8	1%
O=C(Oc1ccccc1)N1CCCC1	1	0%	-3	-1%
C(=C\c1ccco1)/c1ccc2ccccc2n1	52*	-30%	38*	-2%
COc1cccc(NC(=O)CSc2nnc(-c3ccc(C)cc3)o2)c1	45*	-4%	28*	-4%
CCCCOc1ccc(-c2nc(-c3cccnc3)no2)cc1	80*	0%	25*	-1%
O=C(Nc1ccnn1C1CCN(Cc2c(F)cccc2Cl)CC1)C1CCCC1	13	1%	-4	1%
Cc1ccsc1/C=N/N1CCOCC1	13	9%	2	0%
C/C(CC(=O)Nc1ccc(Cl)cc1C(F)(F)F)=N\NC(=O)c1ccccn1	76*	10%	41*	-1%
c1ccc(OCc2nn3c(-c4ccccn4)nnc3s2)cc1	68*	-11%	33*	-2%
CCOC(=O)c1sc(NC(=O)c2ccc3ncsc3c2)nc1C	73*	-22%	25*	-4%
Cc1ccccc1C(=O)Nc1nnc(-c2ccco2)s1	69*	-1%	38*	-3%
N#CC(C(=O)Nc1ccccc1)=C1Nc2ccccc2N1	75*	-14%	30	-1%
COc1ccc2[nH]c(=O)c(-c3noc(-c4ccccc4)n3)cc2c1	106*	2%	66*	7%
CCOc1ccc2nc(C)cc(Nc3cccc([N+](=O)[O-])c3)c2c1	-26	8%	-11	-1%
O=C(CNC(=O)c1cccc(F)c1)N/N=C/c1cc(Br)ccc1OCc1ccccc1	9	?	5	10%
NC(N)=NC(N)=Nc1ccc(S(=O)(=O)O)cc1	/	-3%	/	/
COC(=O)CSc1nc(-c2cccs2)ccc1C#N	50	-50%	36*	-9%
SMILES	Shiga inhibitor	NS1 inh	CHX counter	SARS PLpro yeast
C=CCOc1ccc(C2C(C(=O)c3ccco3)=C(O)C(=O)N2Cc2cccnc2)cc1 (centres undefined)	+	-2%	18	6%
O=C(NCCC(=O)N1CCCCCCC1)c1ccc(Br)cc1	/	/	/	0%
N#CCCN(C(=O)CN1c2cccc3cccc(c23)S1(=O)=O)c1ccccc1	/	/	/	2%
COc1ccc(OCCC(=O)Nc2ccc(S(N)(=O)=O)cc2)cc1	-12	-8%	-4	-4%
Cc1cc(C)n2nc(SCC(=O)N3CCC(C(=O)O)CC3)nc2n1	/	/	/	-4%
O=S(=O)(c1ccc(-c2nc3ccccc3s2)cc1)N1CCCC1	21	3%	24*	-5%
O=C(c1cccc(Br)c1)N1CCN(C(=O)N2CCOCC2)CC1	6	-2%	-1	9%
Cc1ccc(NC(=O)NCCCN2CCCC2=O)cc1Cl	74*	3%	31*	-4%
COc1ccc(-n2cnc3cc(NCc4cccs4)ccc32)cc1	100*	-118%	51*	-10%
CCc1nc(SCC(=O)NCCc2ccccc2)c2c(=O)n(C)c(=O)n(C)c2n1	-17	3%	1	0%
COc1cccc(N/C(N)=N/c2nc(CSc3ccccn3)cc(=O)[nH]2)c1	-29	/	4	-3%
Cc1ccc(C(=O)Nc2cccc(C(=O)NCc3ccccc3)c2)cc1	23	-11%	15*	11%
Cn1c(=O)[nH]c(=O)c2c1nc(N1CCCCC1)n2C/C=N/NC(=O)c1cc(Br)ccc1O	28	-6%	8	-2%
Cc1c(N)cccc1-c1nc2ccccc2[nH]1	39*	11%	52*	?
O=C(CN1C(=O)CCS(=O)(=O)c2ccccc21)Nc1ccc(Cl)cc1	11	15%	-2	-4%
CC1CCc2nc3sc4c(c3c(N)c2C1)CCCC4 (centres undefined)	56*	-33%	33*	-28%
COc1ccc(C(=O)N/N=C/c2sc(=O)n(Cc3cccc(C(=O)O)c3)c2Cl)cc1	13	11%	-1	2%
Cc1ccc(CNC(=O)Cn2ncn3cccc3c2=O)cc1	23*	2%	21*	1%
CCOC(=O)c1ccc(NC(=O)Nc2ccc3c(c2)OCCO3)cc1	32*	-41%	13*	4%
COc1ccc2c(CC(=O)OCC(=O)N3CCc4ccccc43)coc2c1	33	3%	8	-1%
O=C(O)c1ccccc1SCC(=O)N1CCc2ccccc21	2	/	-1	2%
NC(=O)c1ccc(N=Nc2c(O)[nH]c(=O)[nH]c2=O)cc1	2	11%	-1	13%
O=C(Nc1ccc(N=Nc2ccccc2)cc1)c1cccc(Cl)c1	0	2%	-1	-2%
O=C(C1CC(c2ccc(Cl)c(Cl)c2)=NO1)N1CCC2(CC1)OCCO2 (centres undefined)	117*	?	28*	7%
CC1CN(CCCCOc2ccc3ccccc3c2)CC(C)O1 (centres undefined)	21	-10%	22*	-27%
SMILES	Shiga inhibitor	NS1 inh	CHX counter	SARS PLpro yeast
CCc1ccc2[nH]c3nc(C)cc(C)c3c(=O)c2c1	-4	-15%	21*	-16%
CC(=O)c1ccc(N2CCN(C(=O)c3noc4c3CSc3ccccc3-4)CC2)cc1	13	?	17*	8%
CCOc1ccc(CC(=O)Nc2c3c(nn2C(C)(C)C)CS(=O)(=O)C3)cc1	-19	1%	-4	-3%
Cc1ccc(SCCNCc2ccco2)cc1	46	-9%	14*	-1%
CCCNC(=O)Cn1cc(S(=O)(=O)N2CCCC2)c(S(=O)(=O)N2CCCC2)c1	2	8%	-2	-1%
Fc1ccccc1/C=N/Nc1nc2ccccc2o1	79*	-5%	50*	0%
CCc1cccc(CC)c1NC(=O)COC(=O)c1cccc(-c2ccc(OC(C)=O)cc2)c1	-5	6%	-4	3%
Cc1ccc(-c2nnc(-c3ccccc3S(=O)(=O)Cc3ccc(Cl)cc3)o2)cc1	11	11%	0	1%
O=C(CCNc1cccc(F)c1)c1cc2ccccc2o1	36	/	44*	-4%
O=C(Nc1ccc(OC(F)F)cc1)c1cc(S(=O)(=O)N2CCCCC2)ccc1N1CCOCC1	/	/	/	6%
